Experimental data as given in paper PMC5700166.
Where a chain is given by its changes, count along the chain named.

Columns and labels:
Experiment in all cases: protein-binding microarray (PBM); PBM: ~300 nM protein, 6 mM HEPES pH 7.8, 80 mM KCl, 0.5 mM EDTA, 0.5 mM EGTA, 6% glycerol, 35 ng/ul poly-dIdC, 1% milk, 1 h, room temperature; Ap Aiptasia and Nv Nematostella (sea anemones) / Co Capsaspora / Aq Amphimedon (sponge) / Dm Drosophila / Hu human; RHD is the Rel homology domain; high values mean tight binding
Conditions in all cases: dsDNA, one strand shown
[1] = target: T1, GST-Ap-NF-kB RHD (Exaiptasia pallida (Aiptasia), UniProt A0A913YAJ5 2-422)
T1 sequence: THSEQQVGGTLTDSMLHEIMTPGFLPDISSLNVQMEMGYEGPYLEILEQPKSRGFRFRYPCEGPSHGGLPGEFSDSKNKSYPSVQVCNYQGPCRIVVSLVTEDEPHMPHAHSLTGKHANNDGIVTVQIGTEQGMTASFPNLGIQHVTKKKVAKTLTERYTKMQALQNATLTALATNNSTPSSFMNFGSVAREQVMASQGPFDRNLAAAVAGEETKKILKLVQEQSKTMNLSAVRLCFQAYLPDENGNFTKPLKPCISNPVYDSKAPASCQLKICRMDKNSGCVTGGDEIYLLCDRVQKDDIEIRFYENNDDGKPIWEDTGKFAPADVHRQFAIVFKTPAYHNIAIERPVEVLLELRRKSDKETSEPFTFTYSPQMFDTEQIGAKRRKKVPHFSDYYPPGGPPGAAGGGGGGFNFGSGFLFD

[2] = target: T2, GST-Nv-NF-kB (Cys allele) (Nematostella vectensis, UniProt E5G601 2-411)
T2 sequence: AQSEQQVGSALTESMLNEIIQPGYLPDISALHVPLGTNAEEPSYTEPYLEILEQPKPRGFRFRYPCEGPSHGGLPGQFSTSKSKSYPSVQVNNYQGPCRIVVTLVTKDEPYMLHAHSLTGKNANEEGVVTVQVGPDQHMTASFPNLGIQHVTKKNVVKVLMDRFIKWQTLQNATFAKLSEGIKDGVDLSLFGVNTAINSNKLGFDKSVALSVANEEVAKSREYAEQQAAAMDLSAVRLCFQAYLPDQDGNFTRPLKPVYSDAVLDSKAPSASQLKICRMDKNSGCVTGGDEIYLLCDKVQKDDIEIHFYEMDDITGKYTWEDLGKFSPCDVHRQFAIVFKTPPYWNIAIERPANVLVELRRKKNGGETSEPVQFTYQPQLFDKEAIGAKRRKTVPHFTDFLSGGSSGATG

[3] = target: T3, GST-Aq-NF-kB (Amphimedon queenslandica, UniProt A9Y5G7 2-389)
T3 sequence: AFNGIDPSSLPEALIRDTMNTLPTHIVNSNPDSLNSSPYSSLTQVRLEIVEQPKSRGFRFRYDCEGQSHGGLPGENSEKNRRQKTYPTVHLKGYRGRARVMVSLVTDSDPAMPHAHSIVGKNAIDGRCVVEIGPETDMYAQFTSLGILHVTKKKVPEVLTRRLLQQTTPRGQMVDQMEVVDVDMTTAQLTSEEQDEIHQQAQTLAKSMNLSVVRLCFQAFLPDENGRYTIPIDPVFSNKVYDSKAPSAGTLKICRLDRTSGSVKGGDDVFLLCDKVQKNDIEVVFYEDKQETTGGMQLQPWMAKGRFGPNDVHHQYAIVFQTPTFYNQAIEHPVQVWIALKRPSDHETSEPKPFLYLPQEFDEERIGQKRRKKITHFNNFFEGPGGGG

[4] = target: T4, GST-Dm-Relish (Drosophila melanogaster, UniProt Q94527 99-473)
T4 sequence: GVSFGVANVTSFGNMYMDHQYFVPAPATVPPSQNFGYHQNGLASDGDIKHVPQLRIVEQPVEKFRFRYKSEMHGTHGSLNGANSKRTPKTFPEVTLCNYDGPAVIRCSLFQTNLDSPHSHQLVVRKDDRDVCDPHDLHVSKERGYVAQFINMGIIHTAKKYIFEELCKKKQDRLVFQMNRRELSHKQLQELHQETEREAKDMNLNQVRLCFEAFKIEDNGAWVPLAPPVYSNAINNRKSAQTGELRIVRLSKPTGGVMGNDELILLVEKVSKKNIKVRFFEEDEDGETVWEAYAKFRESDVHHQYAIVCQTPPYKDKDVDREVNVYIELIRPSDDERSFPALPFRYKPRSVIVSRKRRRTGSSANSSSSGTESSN

[5] = target: GST-Hu-p50 (Homo sapiens, UniProt P19838 7-356)
GST-Hu-p50, sequence (P19838 7-356): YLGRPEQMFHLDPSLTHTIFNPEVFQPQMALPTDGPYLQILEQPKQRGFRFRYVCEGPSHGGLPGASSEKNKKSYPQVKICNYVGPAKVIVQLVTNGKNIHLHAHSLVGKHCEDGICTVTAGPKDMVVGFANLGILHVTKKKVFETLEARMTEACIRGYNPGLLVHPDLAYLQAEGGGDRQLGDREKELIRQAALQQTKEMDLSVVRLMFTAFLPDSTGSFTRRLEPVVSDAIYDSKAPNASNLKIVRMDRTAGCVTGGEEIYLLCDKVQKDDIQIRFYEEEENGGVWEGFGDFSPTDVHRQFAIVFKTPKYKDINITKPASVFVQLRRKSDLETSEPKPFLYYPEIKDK

[6] = target: T5, GST-Co-NF-kB (Capsaspora owczarzaki, UniProt F1ARL5 200-546)
T5 sequence: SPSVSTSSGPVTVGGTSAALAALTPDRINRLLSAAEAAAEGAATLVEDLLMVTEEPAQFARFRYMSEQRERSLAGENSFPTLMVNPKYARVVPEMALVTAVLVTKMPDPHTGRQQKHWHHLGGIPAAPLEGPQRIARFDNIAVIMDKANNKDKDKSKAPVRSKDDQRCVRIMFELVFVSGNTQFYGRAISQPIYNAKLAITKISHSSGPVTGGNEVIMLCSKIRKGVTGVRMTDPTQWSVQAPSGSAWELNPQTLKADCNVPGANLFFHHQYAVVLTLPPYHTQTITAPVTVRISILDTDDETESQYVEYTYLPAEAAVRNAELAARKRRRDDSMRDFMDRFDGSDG

[7] = target: T6, GST-Nv-NF-kB (Ser allele) (Nematostella vectensis, UniProt A7UNT2 2-411)
T6 sequence: T2 sequence with Q21R, C66S, S207N, E215Q, V217A, E225K, A268E, D399E

Row | Sequence | binding signal [1] | binding signal [2] | binding signal [3] | binding signal [4] | binding signal [5] | binding signal [6] | binding signal [7]
1 | CCGATTAACATCAGGCATGCCCCTGATGTTAATCGGGTCTTGATTCGCTTGACGCTGCTG | 2.6 z-score | 1.59 z-score | 4.39 z-score | – | – | – | –
2 | CCGATTAACATCAGAAAGTTTCCTGATGTTAATCGGGTCTTGATTCGCTTGACGCTGCTG | – | – | 1.06 z-score | 1.85 z-score | 1.69 z-score | – | –
3 | CCGATTAACATCAGGGCATGCCCTGATGTTAATCGGGTCTTGATTCGCTTGACGCTGCTG | 1.37 z-score | 1.29 z-score | 4.01 z-score | – | – | – | –
4 | CCGATTAACATCAGGAAAATTCCTGATGTTAATCGGGTCTTGATTCGCTTGACGCTGCTG | – | – | 2.45 z-score | 1.52 z-score | 1.61 z-score | – | –
5 | CCGATTAACATCAGGAAACAACCTGATGTTAATCGGGTCTTGATTCGCTTGACGCTGCTG | – | – | 2.89 z-score | 1.07 z-score | 1.61 z-score | – | –
6 | CCGATTAACATCAAAATTCCGGGTGATGTTAATCGGGTCTTGATTCGCTTGACGCTGCTG | – | – | 1.67 z-score | 1.53 z-score | 1.74 z-score | 1.33 z-score | –
7 | CCGATTAACATCAGGAAATTTACTGATGTTAATCGGGTCTTGATTCGCTTGACGCTGCTG | – | – | 1.54 z-score | 1.36 z-score | 1.51 z-score | – | –
8 | CCGATTAACATCAGGAATTTTTATGATGTTAATCGGGTCTTGATTCGCTTGACGCTGCTG | – | – | 1.99 z-score | 1.94 z-score | 1.39 z-score | – | –
9 | CCGATTAACATCAGGAACGTCCCTGATGTTAATCGGGTCTTGATTCGCTTGACGCTGCTG | 3.25 z-score | 3.14 z-score | 5.01 z-score | – | – | – | –
10 | CCGATTAACATCAGTCCCGCACTTGATGTTAATCGGGTCTTGATTCGCTTGACGCTGCTG | 1.61 z-score | 1.95 z-score | 2.85 z-score | – | – | – | –
11 | CCGATTAACATCATAGTCCCATGTGATGTTAATCGGGTCTTGATTCGCTTGACGCTGCTG | 2.47 z-score | 2.41 z-score | 2.36 z-score | – | – | – | –
12 | CCGATTAACATCAGGAGCTTCCCTGATGTTAATCGGGTCTTGATTCGCTTGACGCTGCTG | 1.1 z-score | 1.03 z-score | 3.47 z-score | – | – | – | –
13 | CCGATTAACATCACAAAAAATCCTGATGTTAATCGGGTCTTGATTCGCTTGACGCTGCTG | – | – | 1.44 z-score | 1.98 z-score | 1.98 z-score | – | –
14 | CCGATTAACATCAGGCACTTCCCTGATGTTAATCGGGTCTTGATTCGCTTGACGCTGCTG | 1.15 z-score | 1.51 z-score | 3.6 z-score | – | – | – | –
15 | CCGATTAACATCAGGAATAACCATGATGTTAATCGGGTCTTGATTCGCTTGACGCTGCTG | – | – | 1.32 z-score | 1.8 z-score | 2.29 z-score | – | –
16 | CCGATTAACATCAGAAAAATTCCTGATGTTAATCGGGTCTTGATTCGCTTGACGCTGCTG | – | – | 2.21 z-score | 2.97 z-score | 1.71 z-score | – | –
17 | CCGATTAACATCAGGAATTGCCCTGATGTTAATCGGGTCTTGATTCGCTTGACGCTGCTG | 1.16 z-score | 2.2 z-score | 4.94 z-score | – | – | – | –
18 | CCGATTAACATCAGGACTTGCCCTGATGTTAATCGGGTCTTGATTCGCTTGACGCTGCTG | 1.21 z-score | 1.11 z-score | 4.8 z-score | – | – | – | –
19 | CCGATTAACATCAAGCCTGTCCCTGATGTTAATCGGGTCTTGATTCGCTTGACGCTGCTG | 2.01 z-score | 1.27 z-score | 1.77 z-score | – | – | – | –

Row | Sequence | binding signal [1] | binding signal [2] | binding signal [3] | binding signal [4] | binding signal [5] | binding signal [6] | binding signal [7]
20 | CCGATTAACATCAGTTGTCCCGCTGATGTTAATCGGGTCTTGATTCGCTTGACGCTGCTG | 1.69 z-score | 1.89 z-score | 1.16 z-score | – | – | – | –
21 | CCGATTAACATCAGTCCCTAAGCTGATGTTAATCGGGTCTTGATTCGCTTGACGCTGCTG | 1.75 z-score | 3.07 z-score | 4.16 z-score | – | – | – | –
22 | CCGATTAACATCAAAATTTACCATGATGTTAATCGGGTCTTGATTCGCTTGACGCTGCTG | – | – | 1.07 z-score | 2.43 z-score | 2.22 z-score | – | 2.56 z-score
23 | CCGATTAACATCAGGCAGTTCCCTGATGTTAATCGGGTCTTGATTCGCTTGACGCTGCTG | 1.39 z-score | 1.3 z-score | 3.41 z-score | – | – | – | 1.25 z-score
24 | CCGATTAACATCAGGGGTCAGTATGATGTTAATCGGGTCTTGATTCGCTTGACGCTGCTG | 1.23 z-score | – | 1.09 z-score | – | – | – | –
25 | CCGATTAACATCAAATTTTCCGGTGATGTTAATCGGGTCTTGATTCGCTTGACGCTGCTG | – | – | 2.04 z-score | 1.54 z-score | 1.95 z-score | – | 1.67 z-score
26 | CCGATTAACATCACAAAAATTCCTGATGTTAATCGGGTCTTGATTCGCTTGACGCTGCTG | – | – | 1.5 z-score | 2.38 z-score | 1.01 z-score | – | –
27 | CCGATTAACATCAACGGGTCCCTTGATGTTAATCGGGTCTTGATTCGCTTGACGCTGCTG | 2.6 z-score | 1.84 z-score | 2.73 z-score | – | – | – | –
28 | CCGATTAACATCAAAAATTTCCATGATGTTAATCGGGTCTTGATTCGCTTGACGCTGCTG | – | – | 1.53 z-score | 1.53 z-score | 1.32 z-score | – | –
29 | CCGATTAACATCAGGAACCTCCCTGATGTTAATCGGGTCTTGATTCGCTTGACGCTGCTG | 1.92 z-score | 2.34 z-score | 4.17 z-score | – | – | – | –
30 | CCGATTAACATCAAAAAGTTTCCTGATGTTAATCGGGTCTTGATTCGCTTGACGCTGCTG | – | – | 1.68 z-score | 2.43 z-score | 1.42 z-score | – | –
31 | CCGATTAACATCAAAAATTCCAGTGATGTTAATCGGGTCTTGATTCGCTTGACGCTGCTG | – | – | 1.48 z-score | 1.57 z-score | 1.08 z-score | 1.37 z-score | –
32 | CCGATTAACATCAACCCCCCCCTTGATGTTAATCGGGTCTTGATTCGCTTGACGCTGCTG | 4.76 z-score | 4 z-score | 4.47 z-score | 4.91 z-score | – | 5.09 z-score | 3.93 z-score
33 | CCGATTAACATCATTAGGGAAAATGATGTTAATCGGGTCTTGATTCGCTTGACGCTGCTG | 3.51 z-score | 6.08 z-score | 4.53 z-score | 1.55 z-score | – | 2.21 z-score | 7.94 z-score
34 | CCGATTAACATCACAAATTTCCCTGATGTTAATCGGGTCTTGATTCGCTTGACGCTGCTG | 4.62 z-score | 6.4 z-score | 6.5 z-score | 3.72 z-score | – | 5.22 z-score | 6.92 z-score
35 | CCGATTAACATCAGGCGTTTCCCTGATGTTAATCGGGTCTTGATTCGCTTGACGCTGCTG | 2.18 z-score | 3.27 z-score | 4.39 z-score | 1.54 z-score | – | 1.83 z-score | 2.59 z-score
36 | CCGATTAACATCACATCTTCCCCTGATGTTAATCGGGTCTTGATTCGCTTGACGCTGCTG | 4.99 z-score | 6.11 z-score | 4.78 z-score | 2.45 z-score | – | 6.39 z-score | 7.12 z-score
37 | CCGATTAACATCAGGGAAAAAAATGATGTTAATCGGGTCTTGATTCGCTTGACGCTGCTG | 3.48 z-score | 5.81 z-score | 4.63 z-score | 2.19 z-score | – | 5.71 z-score | 7.5 z-score
